Compounds with a hit are over-represented: about 19% of the library has one in this group of screens.
HT1080-NT tox – kills 2HG-producing HT-1080-NT fibrosarcoma cells. 1.6% of 360,000 active. HT-1080-NT fibrosarcoma viability, CellTiter-Glo ATP luminescence, 48 h. AID 686970. Potency, µM (top dose mostly 46.1 µM), without a hit: at the highest dose activity, negative = less viability, most hits filed as cytotoxic;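 note: NT is the 2HG producing partner of a matched IDH1 knockdown line; potency is the fitted concentration of half-maximal effect; 0% = DMSO-treated cells and -100% = media-only wells without cells; nearly all actives have a fitted effect of over 55% in size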
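Fibrosarcoma NT cells, 750 per well in 5% FBS RPMI, were exposed to compound for 48 hours. Viability: CellTiter-Glo luminescence.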
DT40 TDP1 no CPT – qHTS for Inhibitors of human tyrosyl-DNA phosphodiesterase 1 (TDP1): qHTS in cells in absence of CPT | 15% of 420,000 active | Potency, µM (highest dose often 46.2 µM), for the others: at the top dose activity change, negative = growth inhibition, most hits filed as inhibitors | AID 686978, 2013 | DT40 Tdp1-/- hTDP1 cells, no CPT, ATP luminescence, 48 h; note: potency is the fitted concentration of half-maximal effect; nearly all actives have a fitted effect of over 55% in size
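Chicken DT40 Tdp1-/- cells stably complemented with human TDP1 were seeded at 400 cells/well with DMSO in place of 20 nM camptothecin. After compound pinning, cells grew at least 48 hr at 37 °C; viability read by CellTiter-Glo luminescence.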
TDP1 cell CPT – growth inhibition of DT40 Tdp1-/-;hTDP1 cells with camptothecin (screen for TDP1 inhibitors) | chicken DT40 Tdp1-/-;hTDP1 cells + 20 nM CPT, ATP luminescence, 48 h | Potency, µM (highest dose often 46.2 µM), for the others: top-dose activity change, negative = growth inhibition, most hits filed as inhibitors | 12% of 420,000 active | AID 686979; note: potency is the fitted concentration of half-maximal effect; nearly all actives have a fitted effect of over 55% in size
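Chicken DT40 Tdp1-/- cells stably complemented with human TDP1 were seeded at 400 cells/well in medium containing 20 nM camptothecin, exposed to pin-transferred compounds, and grown at 37 °C for at least 48 hr. Viability was read as ATP luminescence.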
HT1080 IDH1KD tx – toxicity to HT-1080 IDH1 knockdown cells (counter line); HT-1080 IDH1 knockdown viability, ATP luminescence, 48 h; Potency, µM (highest dose often 46.1 µM), for the others: top-dose activity, negative = toxicity, most hits filed as cytotoxic; 2% of 360,000 active;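 note: potency is the fitted concentration of half-maximal effect; 0% = DMSO wells and -100% = cell-free medium wells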
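HT-1080-IDH1KD cells (IDH1 knocked down), 750/well in RPMI with 5% FBS, treated with compound 48 h at 37 degrees C. Viability by CellTiter-Glo luminescence, normalised to DMSO and no-cell wells; concentration-response curves classed.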
IL1B secr inh – inhibitors of inflammasome signaling (IL-1 beta secretion); AID 743279; THP-1 LPS/ATP IL-1B secretion, AlphaLISA, 16 h; active compounds read low; activity change, % at 57.5 µM; 4.7% of 360,000 active; in the data active = activity change below about -50%; inconclusive = mostly about -30% to -49%
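Secreted IL-1B measured by AlphaLISA bead assay after 16 h compound exposure of THP-1 cells; compounds (final up to 57.5 uM) added 1 h before LPS (250 ng/mL) and ATP (1.25 mM) stimulation; lower signal means less secretion.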
ELG1 repair inh – ELG1-dependent DNA repair inhibition. HEK293T ELG1-luciferase reporter, luminescence, 16 h; DNA damage induced by 5-fluorouridine. Potency, µM (series often up to 46.1 µM), without a hit: at the top dose activity change, negative = inhibition, actives largely listed as inhibitors. 2.3% of 330,000 active. AID 504467; note: potency is the fitted concentration of half-maximal effect; nearly all actives have a fitted effect of over 55% in size
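In this reporter screen, reduction of luminescence relative to DMSO vehicle indicated activity. Compounds and 5-fluorouridine were added together to 2,000 cells per well, incubated for 16 hr at 37 °C, then developed with ONE-Glo.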
Numbers without * were called inactive; [ ] = another dose, or the depositor's remark. Unless noted, calls come from the whole dose curve; as a rule, active = well fitted curve in the direction sought with a large enough effect; inconclusive = small, poorly fitted or top-dose-only effect, or another doubt; inactive = no such curve, though single readings can be large; an effect the other way counts as inactive or inconclusive. Unless noted, % is set by controls: 0 for no effect and ±100 for the full control effect.

Screening Cc1cc2c(cc1S(=O)(=O)C(C)CC(=O)NC1CCC(C)CC1)OCC(=O)N2 (centres undefined) returned DT40 TDP1 no CPT -0.5% and TDP1 cell CPT 5.1%.
For COc1ccc(N(C(=O)Cc2cccs2)C(C(=O)NC2CCCC2)c2ccncc2)cc1 (centres undefined) the results were HT1080-NT tox 5.0%, DT40 TDP1 no CPT inconclusive, TDP1 cell CPT inconclusive, HT1080 IDH1KD tx -0.7%, IL1B secr inh -4.2 and ELG1 repair inh -9.7%.
Screening CSc1cccc(N2C(=O)C3CCCN3C2=S)c1 (centres undefined) returned HT1080-NT tox -0.3%, DT40 TDP1 no CPT -20.3%, TDP1 cell CPT 9.6%, HT1080 IDH1KD tx 4.5%, IL1B secr inh 1.4 and ELG1 repair inh -11.4%.
O=c1c(-c2cccc(Cl)c2)nc2cncnc2n1Cc1ccc(F)cc1 was read as DT40 TDP1 no CPT -21.3% and TDP1 cell CPT 1.3%.
For CN(C)CCN(C(=O)c1cccc(Cl)c1)c1nc2c(Cl)cccc2s1 the results were HT1080-NT tox -7.0%, DT40 TDP1 no CPT inconclusive, TDP1 cell CPT 1.9%, HT1080 IDH1KD tx -15.2%, IL1B secr inh 0.0 and ELG1 repair inh 1.3%.
Screening O=C(CNC(=O)Cc1ccccc1)NCC(=O)OCC(=O)c1cccc2ccccc12 returned HT1080-NT tox 5.3%, DT40 TDP1 no CPT 17.8µM*, TDP1 cell CPT inconclusive, HT1080 IDH1KD tx 11.8%, IL1B secr inh 10.5 and ELG1 repair inh 2.9%.
For CCCCCCCCN1C(=O)[C@H](CC(=O)NCc2cccs2)C[C@@]2(C(=O)OC)CC(C)(C)CC=C12 the results were HT1080-NT tox inconclusive, DT40 TDP1 no CPT 8.2µM*, TDP1 cell CPT 14.6µM*, HT1080 IDH1KD tx inconclusive and IL1B secr inh inconclusive.
Screening C=C(C)COc1ccc(-c2n[nH]c(C)c2-c2ccc(OC)c(OC)c2)c(O)c1 returned HT1080-NT tox 4.11µM*, DT40 TDP1 no CPT 2.59µM*, TDP1 cell CPT 3.66µM*, HT1080 IDH1KD tx 1.46µM*, IL1B secr inh 4.2 and ELG1 repair inh 20.6µM*.
NC(=S)NN=C1CCC(C2CCCCC2)CC1 (centres undefined) was read as HT1080-NT tox 1.4%, DT40 TDP1 no CPT 3.66µM*, TDP1 cell CPT 5.8µM*, HT1080 IDH1KD tx -4.9% and IL1B secr inh inconclusive.
`Cc1ccc(-c2noc(-c3cccs3)n2)cc1` gave HT1080-NT tox 0.0%, DT40 TDP1 no CPT 2.3%, TDP1 cell CPT 5.8%, HT1080 IDH1KD tx 5.7%, IL1B secr inh -8.1 and ELG1 repair inh inconclusive.
For O=C(NCc1ccco1)c1cc(-c2cccs2)on1 the results were HT1080-NT tox inconclusive, DT40 TDP1 no CPT 14.1µM*, TDP1 cell CPT 8.91µM*, HT1080 IDH1KD tx inconclusive, IL1B secr inh 1.6 and ELG1 repair inh inconclusive.
COc1ccc(-n2c(CCC(=O)O)ccc2-c2ccc(F)cc2)c(OC)c1 was read as HT1080-NT tox 1.3%, DT40 TDP1 no CPT -0.9%, TDP1 cell CPT 1.8%, HT1080 IDH1KD tx 4.9%, IL1B secr inh 13.3 and ELG1 repair inh 2.7%.
Screening CC(NC(=O)c1ccccc1F)C12CC3CC(CC(C3)C1)C2 (centres undefined) returned HT1080-NT tox 6.3%, DT40 TDP1 no CPT inconclusive, TDP1 cell CPT 20.6µM*, HT1080 IDH1KD tx 4.6%, IL1B secr inh 9.4 and ELG1 repair inh -3.5%.
Screening Cc1ccc(/C=C/c2onc(C)c2S(=O)(=O)N2CCC(C(=O)Nc3cccc(C#N)c3)CC2)cc1 returned DT40 TDP1 no CPT 3.66µM* and TDP1 cell CPT 3.26µM*.
CCCN1CNc2c(c(=O)[nH]c(=S)n2CCc2cc(OC)cc(OC)c2)C1 was read as HT1080-NT tox 0.7%, DT40 TDP1 no CPT inconclusive, TDP1 cell CPT inconclusive and HT1080 IDH1KD tx 12.7%.
For Nn1cnnc1N/N=C/c1ccc(F)cc1 the results were HT1080-NT tox inconclusive, DT40 TDP1 no CPT -7.1%, TDP1 cell CPT inconclusive, HT1080 IDH1KD tx inconclusive, IL1B secr inh -0.7 and ELG1 repair inh -11.7%.
CCOC(=O)c1cnc2c(OC)cccc2c1N1CCN(c2ccccc2F)CC1 was read as DT40 TDP1 no CPT 18.4µM* and TDP1 cell CPT 18.4µM*.
`O=C(c1ccncc1)N1CCC2(CCCN(Cc3ccncc3)C2)CC1` gave DT40 TDP1 no CPT -12.3% and TDP1 cell CPT 3.6%.
`CCc1cc(CNC(=O)C2CCC(=O)N(Cc3ccccc3F)C2)on1` (centres undefined) gave HT1080-NT tox 9.3%, DT40 TDP1 no CPT 5.7%, TDP1 cell CPT -12.0%, HT1080 IDH1KD tx 6.9% and IL1B secr inh 12.4.
For O=C(NCCSCc1ccccc1Cl)C1CCN(S(=O)(=O)Cc2ccccc2)CC1 the results were DT40 TDP1 no CPT inconclusive and TDP1 cell CPT 5.5%.
`Cc1ccc(COC[C@H](CC(C)C)N2CCN(C(=O)c3cccc(C(F)(F)F)c3)CCC2=O)cc1` gave HT1080-NT tox inconclusive, DT40 TDP1 no CPT inconclusive, TDP1 cell CPT inconclusive, HT1080 IDH1KD tx inconclusive and IL1B secr inh -5.0.
`CCOC(=O)[C@@H](C)NS(=O)(=O)N(Cc1ccccc1)[C@H](C(=O)OC)C(C)C` gave HT1080-NT tox 10.8%, DT40 TDP1 no CPT inconclusive, TDP1 cell CPT inconclusive, HT1080 IDH1KD tx 4.7%, IL1B secr inh 2.0 and ELG1 repair inh 2.8%.
`COc1ccc(NC(=O)NC(C)(C(F)(F)F)C(F)(F)F)cc1` gave HT1080-NT tox 1.6%, DT40 TDP1 no CPT 16.4µM*, TDP1 cell CPT inconclusive, HT1080 IDH1KD tx -2.0%, IL1B secr inh 0.0 and ELG1 repair inh 12.2%.
`Cc1oc(-c2cccs2)nc1CN1CCC(CO)(CCOc2ccccc2)CC1` gave HT1080-NT tox 2.9%, DT40 TDP1 no CPT inconclusive, TDP1 cell CPT inconclusive, HT1080 IDH1KD tx 11.0%, IL1B secr inh -82.7* and ELG1 repair inh -1.1%.

Screening data deposited in PubChem by National Center for Advancing Translational Sciences (NCATS).
